Measurements published in PubChem BioAssay (NCATS).
Calls of active or inactive are those of the source. How the calls were made is not given here.

The compounds below were run on HIV-1 nucleocapsid protein NCp7 (binding to TG oligonucleotide) (assay: HIV Nucleocapsid (AID 346;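 further: potency is for inhibitors that block NC binding and lower polarization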)). Settings: HIV-1 NC / fluorescein-TGTGTGTG probe, fluorescence polarization.
Method in brief: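 Reagents dispensed (10 nM TG4xF, 100 nM HIV-1 NC), plates spun, compounds pin-transferred, then incubated 1 hr at room temperature before FP imaging. Buffer: Hepes pH 7.5, 250mM NaCl, 1uM ZnCl2, 100 uM TCEP, 5 mM 2-mercaptoethanol.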
Potency means the concentration at half of the fitted maximal effect.

Row | SMILES | Potency
1 | COc1ncc2nc(-c3ccc(F)cc3)c(=O)n(C3CC3)c2n1 | > 20 µM (inactive)
2 | c1ccc(-c2ccc(N3CCCC4(CCNCC4)C3)cc2)cc1 | > 20 µM (inactive)
3 | CN(C)c1ncc2nc(-c3ccc(Cl)cc3)c(=O)n(Cc3cccs3)c2n1 | > 4 µM (inactive)
4 | CN1CCN(c2ncc3nc(-c4cc(F)cc(F)c4)c(=O)n(C)c3n2)CC1 | > 20 µM (inactive)
5 | COc1ccc(NC(=O)N2CCC3(CC2)CCN(C(=O)c2ccco2)CC3)cc1 | > 20 µM (inactive)
6 | COc1ccccc1-c1ccc2ncnc(N3CCNCC3)c2c1 | > 20 µM (inactive)
7 | COc1ccc2[nH]cc(CCNc3nc(-c4ccoc4)nc4ccccc34)c2c1 | > 20 µM (inactive)
8 | Cc1noc(C)c1-c1nccc(NC2CC2)n1 | > 20 µM (inactive)
9 | CN1CCCC2(CCN(C(=O)c3cccc(F)c3)CC2)C1 | > 20 µM (inactive)
10 | COc1ccc(NC(=O)N2CC[C@@]3(CCCN(C(=O)c4cnccn4)C3)C2)cc1 | > 20 µM (inactive)
11 | COCCn1c(=O)c(-c2ccc(Cl)cc2)nc2cnc(OC)nc21 | > 20 µM (inactive)
12 | O=c1c(-c2ccccc2)nc2cnc(N3CCOCC3)nc2n1Cc1cccs1 | > 20 µM (inactive)
13 | COc1ccc(Oc2ncc3ncc(=O)n(C)c3n2)cc1 | > 20 µM (inactive)
14 | COc1ncc2nc(-c3cn(C)c4ccccc34)c(=O)n(C[C@H]3CCCO3)c2n1 | > 20 µM (inactive)
15 | COc1ccc(C(=O)N2CCC3(CC2)CCN(c2ccccc2)CC3)cc1 | > 20 µM (inactive)
16 | CS(=O)(=O)N1CCC2(CCCN(C(=O)Nc3ccccc3)C2)CC1 | > 20 µM (inactive)
17 | c1csc(CNc2ncnc3ccc(-c4ccoc4)cc23)c1 | > 20 µM (inactive)
18 | COCC(=O)N1CCC[C@@]2(CCN(Cc3ccccc3)C2)C1 | > 20 µM (inactive)
19 | CN(C)c1ccnc(-c2ccccc2C(F)(F)F)n1 | > 20 µM (inactive)
20 | CN(Cc1ccco1)c1cc(-c2cccc(NS(C)(=O)=O)c2)ncn1 | > 20 µM (inactive)
21 | FC(F)(F)c1ccccc1-c1nccc(-n2ccnc2)n1 | > 20 µM (inactive)
22 | O=c1c(-c2ccccc2)nc2cnc(N3CCNCC3)nc2n1C1CC1 | > 20 µM (inactive)
23 | COc1ccccc1-c1ccc2ncnc(NC3CC3)c2c1 | > 20 µM (inactive)
24 | O=c1c(-c2ccc(F)cc2)nc2cnc(N3CCNCC3)nc2n1C1CC1 | > 20 µM (inactive)
